Shh pathway inh – Hedgehog pathway signaling inhibitors, primary screen, luminescence, Shh-LIGHT2 cells, Gli-luciferase | AID 2313, 2010 | Shh-LIGHT2 Gli-luciferase reporter, 30 h | inhibition, % (no concentration beside the values) | actives 2.1% (n = 22,000);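 active = mean inhibition across valid replicates above about 65%, limit read from the data; inconclusive = mean under the limit, yet half or more replicates past it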;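 note: pathway switched on by Shh-conditioned medium diluted 1 in 25 in low serum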
MITF inh – inhibitors of MITF, primary screen, MITF inhibitor project, cell-based, luminescence. TRPM1 promoter luciferase, 24 h. inhibition, % (test concentration not listed). actives 0.28% (n = 37,000); in the data active = inhibition above about 85%; inconclusive = no clear call, values can overlap the other calls; inactive = below about 68%;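 note: human melanocyte line stably carrying TRPM1 promoter luciferase reporter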
NOMO-1 viab – NOMO-1 AML cell viability reduction, primary screen, STK33 inhibitor project, CellTiter-Glo luminescence | actives 7.5% (n = 37,000) | AID 2330, 2010 | NOMO-1 AML viability, 72 h | inhibition, % (test concentration not listed); in the data active = inhibition above about 80%; inconclusive = no clear call, values can overlap the other calls
An asterisk follows results filed as active; ? = inconclusive; nt = not tested or not shown. Sampled rows, rich in hits. Any-hit rate of the full collection: about 7.8%.

SMILES	Shh pathway inh	MITF inh	NOMO-1 viab
COc1ccc(CN(C)C[C@H]2Oc3c(NC(=O)Nc4ccc(F)cc4)cccc3C(=O)N([C@@H](C)CO)C[C@H]2C)cc1	-8.0	-21.5	29.4
C[C@H](CO)N1C[C@H](C)[C@H](CN(C)Cc2ccc(C(=O)Nc3ccccc3N)cc2)Oc2c(NC(=O)c3ccncc3)cccc2C1=O	nt	-10.2	51.3
CN(C)/C=C/C(=O)c1ccc2c(c1)CCC(C)(C)O2	51.4	8.7	120.8*
CCN(CC)S(=O)(=O)c1ccc(Cl)c(C(=O)Oc2ccc(C)c(C)c2)c1	-31.4	0.6	22.7
C[C@H](CO)N1C[C@H](C)[C@H](CN(C)Cc2ccc(Oc3ccccc3)cc2)Oc2ccc(NC(=O)Cc3ccccc3)cc2CC1=O	nt	28.0	115.7*
CC(C)n1cnc2c(Nc3cccc(Cl)c3)nc(NCCO)nc21	75.4*	11.0	31.0
CC(C)c1ccc2oc(-c3ccc(Cl)c(NC(=O)COc4ccc([N+](=O)[O-])cc4)c3)nc2c1	nt	19.1	110.2*
CCOC(=O)c1nn(-c2ccccc2)c(C#N)c1NC(=O)c1nn(CC)cc1Br	65.8*	-12.3	115.0*
O=C(CSc1ncn(-c2ccccc2)n1)Nc1ccc(F)c(Cl)c1	nt	-4.2	30.5
C[C@@H]1CN([C@H](C)CO)C(=O)c2cc(NC(=O)Nc3ccc(C(F)(F)F)cc3)ccc2O[C@@H]1CN(C)S(=O)(=O)c1ccccc1	26.8	49.9	45.4
C[C@@H]1CN([C@H](C)CO)C(=O)c2cccc(NC(=O)CCCCCC(=O)Nc3ccccc3N)c2O[C@H]1CN(C)Cc1ccc2c(c1)OCO2	nt	48.4	122.5*
C[C@H]1CN([C@@H](C)CO)C(=O)Cc2cc(NS(=O)(=O)c3ccc(F)cc3)ccc2O[C@H]1CN(C)Cc1ccccc1	20.5	5.3	23.6
COc1cccc(OC)c1C(=O)Nc1ccc(C(=O)NCC2CCCO2)cc1 (stereo unspecified)	nt	-2.2	8.8
COc1ccc(CN(C)C[C@H]2Oc3ccc(NC(=O)Nc4ccc(OC)cc4)cc3CC(=O)N([C@@H](C)CO)C[C@H]2C)cc1	13.4	7.4	1.4
NC(N)=Nc1nc(-c2ccc(-c3ccccc3)cc2)cs1	-9.1	-76.0	114.7*
C[C@@H]1CN([C@H](C)CO)C(=O)c2cccc(NC(=O)NC3CCCCC3)c2O[C@@H]1CN(C)Cc1ccc(-c2ccccc2)cc1	-17.2	10.0	37.3
C[C@H]1CN([C@@H](C)CO)C(=O)c2cc(NC(=O)Cc3ccccc3)ccc2O[C@H]1CN(C)Cc1ccccc1	nt	8.7	24.0
Cc1ccc(NS(=O)(=O)c2cccc(C(=O)Nc3ccccc3)c2)cc1	nt	-0.3	26.9
C[C@H](CO)N1C[C@H](C)[C@H](CN(C)CC2CCCCC2)Oc2ccc(NC(=O)Nc3ccc(C(F)(F)F)cc3)cc2CC1=O	28.5	22.1	127.7*
C[C@@H]1CN([C@@H](C)CO)C(=O)c2cccc(NC(=O)c3cnccn3)c2O[C@@H]1CN(C)Cc1ccc(C(=O)O)cc1	-61.7	-5.0	21.4
C[C@@H]1CN([C@H](C)CO)C(=O)c2cc(NC(=O)Nc3ccc(F)cc3)ccc2O[C@H]1CN(C)Cc1ccc2c(c1)OCO2	nt	-9.5	-6.3
C[C@H]1CN([C@@H](C)CO)C(=O)c2cc(NC(=O)Nc3ccc4c(c3)OCO4)ccc2O[C@H]1CN(C)Cc1ccc(C(=O)Nc2ccccc2N)cc1	nt	-5.0	40.1
COc1ccc(NC(=O)CSc2nnc3n4ncnc4c4c5c(sc4n23)COC(C)(C)C5)cc1	nt	-2.3	19.8
C(=C\c1nn2c(Cn3cnc4ccccc43)nnc2s1)/c1ccccc1	nt	7.5	40.8
C[C@H](CO)N1C[C@H](C)[C@@H](CN(C)Cc2ccncc2)Oc2c(NC(=O)CCCCCC(=O)Nc3ccccc3N)cccc2C1=O	nt	-18.4	15.1
CCC1(C)Cc2c(sc3nnn(CC(=O)N(c4ccccc4)c4ccccc4)c(=O)c23)CO1 (stereo unspecified)	nt	34.9	45.6
COc1ccc(C(C)C)cc1S(=O)(=O)n1cnc2ccccc21	nt	21.0	122.6*
C[C@@H]1CN([C@H](C)CO)C(=O)Cc2cc(NS(C)(=O)=O)ccc2O[C@H]1CN(C)CC1CC1	75.0*	-10.4	-5.6

Bioassay records from PubChem.
